According to PubChem BioAssay (NCI):
This is part of a sample that, as a whole, favours compounds with a hit. Of some 79,000 tested, about 15% had one in any assay. Active and inactive are the calls of the source. No stated cut-off is given here; in the data, active means growth inhibition above about 70%; inactive means the rest.

Key:
[1] = NCI Yeast Anticancer Drug Screen. Data for the rad50 strain (AID 155);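 further: 0% = growth of vehicle-only cultures of the same strain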; settings: S. cerevisiae rad50 strain growth inhibition; at 50.0 µM; hits give high values
Procedure, shortened: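 Inhibition values express reduced yeast growth in compound-treated cultures relative to vehicle-treated controls.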

[2] = NCI Yeast Anticancer Drug Screen. Data for the mec2-1 strain (AID 157); settings: S. cerevisiae mec2-1 strain, at 50.0 µM, hits give high values
Procedure, shortened: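 Compounds were applied to mec2-1 yeast cells. Their growth was then compared with that of vehicle-treated cultures to give growth inhibition.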

[3] = NCI Yeast Anticancer Drug Screen. Data for the sgs1 mgt1 strain (AID 161);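 further: 0% = growth of cultures given vehicle only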; settings: S. cerevisiae sgs1 mgt1 strain, at 50.0 µM, hits give high values
Procedure, shortened: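 This yeast growth screen uses a strain with defined DNA-repair lesions; compound-treated growth is compared with vehicle-treated growth.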

[4] = NCI Yeast Anticancer Drug Screen. Data for the cln2 rad14 strain (AID 165);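 further: 0% = growth equal to vehicle treated cultures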; settings: S. cerevisiae cln2 rad14 strain, at 50.0 µM, hits give high values
Procedure, shortened: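 Strain: cln2 rad14 yeast, altered in cell cycle control and DNA damage repair. Read-out: growth inhibition vs vehicle.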

[5] = NCI Yeast Anticancer Drug Screen. Data for the bub3 strain (AID 167); settings: S. cerevisiae bub3 mutant strain, at 50.0 µM, hits give high values
Procedure, shortened: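 Steps: expose the mutant yeast strain to compound; grow alongside vehicle-treated cultures; measure growth; express inhibition against the vehicle cultures.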

[6] = NCI Yeast Anticancer Drug Screen. Data for the mlh1 rad18 strain (AID 175); settings: S. cerevisiae mlh1 rad18 strain growth inhibition; at 50.0 µM; hits give high values
Procedure, shortened: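 A repair-deficient yeast strain is exposed to test compound, and growth is scored relative to vehicle-treated controls.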

Measured: growth inhibition

CC(O)C(c1ccc(N(C)C)cc1)c1ccc(N(C)C)cc1 (centres undefined)
inactive: [1] -6.25% | [2] 3.1% | [3] 2.35% | [4] -14.6% | [5] 6.05% | [6] 2.45%

CNC(=O)OCc1c(COC(=O)NC)c(C)n(-c2ccc3c(c2)OCO3)c1C
inactive: [1] -3.2% | [2] -6.95% | [3] 19.2% | [4] -0.45% | [5] 1.35% | [6] -40.3%

COc1cc2c(cc1OC)C(c1ccccc1)OCC2 (centres undefined)
inactive: [1] -8.25% | [2] 9.65% | [3] 6.8% | [4] -46.1% | [5] -2.6% | [6] -2.05%

CC1CC(C)OC(c2ccco2)O1 (centres undefined)
inactive: [1] 2.4% | [2] -20.6% | [3] -11.9% | [4] -37.6% | [5] -15.1% | [6] 16.2%

CN1CCN(C(=O)Nc2ccc(N=Nc3ccccc3)cc2)CC1
inactive: [1] -9.3% | [2] -17.2% | [3] 6.1% | [4] -29.5% | [5] 16.8% | [6] -6.25%

CCCC1(C)OCC(CCl)O1 (centres undefined)
inactive: [1] -41.6% | [2] -28.4% | [3] -14.6% | [4] -13.2% | [5] -18.3% | [6] 0.15%

COc1cc2c(cc1OC)C(C(CBr)CBr)N(C1CCCC1)CC2 (centres undefined)
inactive: [1] -8.2% | [2] -15.3% | [3] 13.6% | [4] -19.9% | [5] -12.4% | [6] 11.6%

CCN(CC)CCNc1ccc(OC)c2sc3ccccc3c(=O)c12
inactive: [1] 53.6% | [2] 25.4% | [3] 20.9% | [4] -7.85% | [5] 40.4% | [6] 24.6%

O=c1cccc2c3ccccc3ccn12
inactive: [1] 22.9% | [2] 7% | [3] 15.3% | [4] 12.3% | [5] 15.3% | [6] 13.5%

O=C(OCC1CCCO1)c1ccc(Cl)cc1 (centres undefined)
inactive: [1] 13.7% | [2] -4.4% | [3] 24.9% | [4] 34.1% | [5] 8% | [6] 7.2%

Clc1ccc(CN2COc3c(ccc4ccccc34)C2)cc1Cl
inactive: [1] 1.65% | [2] 15.2% | [3] 17.6% | [4] 9.65% | [5] 7.1% | [6] 13.8%

COc1ccc(N2C(=O)C3c4[nH]c5ccccc5c4C4CCC(C(C)(C)C)CC4C3C2=O)c(C)c1 (centres undefined)
inactive: [1] 11.9% | [2] 1.95% | [3] 14.7% | [4] 17.1% | [5] -2.45% | [6] 17.1%

CCC(Oc1ccc(Cl)cc1Cl)C(=O)O (centres undefined)
inactive: [1] -4.4% | [2] -9.8% | [3] -8.65% | [4] -8.25% | [5] -10.2% | [6] -1.75%

CCOC(=O)c1cn(CC)c2c(ccc3cnccc32)c1=O
inactive: [1] -3.55% | [2] -18.4% | [3] -18.4% | [4] 29.6% | [5] -11% | [6] 10.2%

O=C1CCSSCCC(=O)Nc2ccccc2N1
inactive: [1] -36.4% | [2] -42.5% | [3] -14.8% | [4] -9.55% | [5] -18.1% | [6] -15.6%

OCC(O)C(O)C(O)C(O)C(O)[C@@H](O)c1nc2ccccc2[nH]1 (some centres undefined)
inactive: [1] -9.2% | [2] -5.4% | [3] -12.3% | [4] -16.9% | [5] 50.1% | [6] 6.6%

CC(C)(C)C1CCC2c3c([nH]c4ccccc34)C3C(=O)N(c4ccc(Cl)cc4)C(=O)C3C2C1 (centres undefined)
inactive: [1] 37.6% | [2] -20% | [3] -6.1% | [4] -44.4% | [5] -25.4% | [6] -13.2%

NC(=O)COc1c(Br)cc(Br)cc1Br
inactive: [1] -1.55% | [2] 6.65% | [3] -12.1% | [4] -3.75% | [5] -21.4% | [6] -25.4%

CCOC1(COP(=O)(OCc2ccccc2)OCc2ccccc2)COC(COP(=O)(OCc2ccccc2)OCc2ccccc2)(OCC)CO1 (centres undefined)
inactive: [1] -30.1% | [2] -25.6% | [3] -16.2% | [4] 2.2% | [5] -3.75% | [6] -22.8%

O=C1CCCCc2cccc(O)c21
inactive: [1] 2% | [2] -3.85% | [3] -1.95% | [4] 24.3% | [5] 2.4% | [6] 2.1%

O=c1/c(=c2\c(=O)c3cccc4cccc2c43)c2cccc3cccc1c32
inactive: [1] -10.2% | [2] 24.9% | [3] -0.4% | [4] -34% | [5] -9.05% | [6] -18.1%

CCCCCCCCNC(=O)c1ccccc1C(=O)O
inactive: [1] 1.6% | [2] 14.9% | [3] 51.2% | [4] -32.8% | [5] 44.6% | [6] 13.4%

CC/C(CC(=O)CCC(=O)Nc1ccccc1[N+](=O)[O-])=N/NC(=O)C[n+]1ccccc1
inactive: [1] -1.8% | [2] 6.9% | [3] -56.1% | [4] 16.4% | [5] -1.35% | [6] -12.7%

NC(N)=NS(=O)(=O)c1ccc(N=Cc2c3ccccc3nc3ccccc23)cc1
active: [1] 98.7% | [2] 99.3% | [3] 99.2% | [4] 98.8% | [5] 96% | [6] 98.8%

O=C(O)c1ccc(O)cc1
inactive: [1] 14.3% | [2] 44.7% | [3] -0.9% | [4] 2.45% | [5] 1.7% | [6] 21.9%

Cc1nccc2cccc(CNC(C)C)c12
inactive: [1] 3.7% | [2] 2.7% | [3] 4.1% | [4] 7% | [5] -11.2% | [6] -4.25%

Cc1ccc(S(=O)(=O)N(CCO)CC(C)O)cc1 (centres undefined)
inactive: [1] -15.9% | [2] -24.1% | [3] -23.2% | [4] -13% | [5] -24.1% | [6] -26.8%

COC(=O)c1cc(-c2cccc3ccccc23)[nH]c(=O)c1C#N
inactive: [1] 8.85% | [2] 0.35% | [3] 17.6% | [4] 18.7% | [5] -6.6% | [6] 21.9%

S=C(SCc1c(Cl)cccc1Cl)N1CCSCC1
inactive: [1] -13.9% | [2] -14.2% | [3] 23.1% | [4] -6.85% | [5] 53% | [6] 0.6%

CC1(C)C(CC(=O)O)CCCC1CC(=O)O (centres undefined)
inactive: [1] 12.2% | [2] 0.95% | [3] 4.15% | [4] 2.15% | [5] -11.4% | [6] 49.2%

S=C(Cc1ccc2ccccc2c1)N1CCOCC1
inactive: [1] 29.4% | [2] 1.95% | [3] -2.1% | [4] 23.6% | [5] 30.4% | [6] 12.9%

Nc1scc[n+]1CCC(=O)[O-]
inactive: [1] -10.1% | [2] 0.75% | [3] 3.4% | [4] -13.2% | [5] -2.75% | [6] -15.8%

CC(=O)OC1COC(n2c(O)c(N=NC(N)=S)c3cc(Br)ccc32)C(OC(C)=O)C1OC(C)=O (centres undefined)
inactive: [1] 41.1% | [2] 8.2% | [3] 46.2% | [4] -34.2% | [5] 27.1% | [6] 31.1%

Clc1ccc(CNc2ncnc3nc(Cl)[nH]c23)cc1
inactive: [1] -14.4% | [2] -14.9% | [3] -4.6% | [4] -41.2% | [5] -10.2% | [6] -23.9%

Cc1cc(C)c(C2CC(O)C(CO)O2)cc1C (centres undefined)
inactive: [1] -2% | [2] -20.9% | [3] -10.1% | [4] 14.1% | [5] -3.35% | [6] 21.4%

COc1cc(OC)c(NC(=O)NC(C)(C)C)cc1Cl
inactive: [1] -3.35% | [2] 9.4% | [3] 17.1% | [4] -2.5% | [5] 18.6% | [6] 23.4%

CCCC1OCC(CC)([N+](=O)[O-])CO1 (centres undefined)
inactive: [1] 19.6% | [2] 15.7% | [3] 18.1% | [4] 9.3% | [5] -0.85% | [6] -5.7%

CC(C(=O)c1ccc(Cl)cc1)/C(=N/NC(=O)NN)C(=O)Nc1cccc(C(F)(F)F)c1 (centres undefined)
inactive: [1] -8.45% | [2] -16.6% | [3] -58.5% | [4] -56% | [5] 18.6% | [6] -6.95%

Cc1ccc(S(=O)(=O)N(c2cc(C)ccc2C)c2ccccc2N)cc1
inactive: [1] 58.6% | [2] 50.9% | [3] 41.8% | [4] 49.9% | [5] 20.9% | [6] 25.2%
